In the library only some 0.69% were active in any assay of this set; here they are far more common.
PfHsp90 set2 – inhibits growth of yeast expressing Plasmodium falciparum Hsp90. AID 504621. inhibition, % at 9.4 µM. 0.32% of 310,000 active. S. cerevisiae expressing PfHsp90, BacTiter-Glo ATP, 48 h; yeast lacking PDR1 and PDR3 efflux regulators;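 active = every replicate shows inhibition above about 80%, whatever the replicate mean, limit read from the data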;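 note: 0% = DMSO neutral controls and 100% = 20 µM radicicol positive controls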
E coli growth-1 – E. coli growth inhibition; Escherichia coli growth, OD600, 23 h; hits give low values; OD600 absorbance (test concentration not listed); 0.21% of 330,000 active; AID 1053175;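 active = OD600 absorbance below the run mean of sample wells minus 3.6 SD, in any replicate, cut at about 0.56 in these data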
Tat export inh – E. coli Tat transport inhibition; E. coli MC4100 TorA-mCherry Tat export, fluorescence; inhibition, % at 10 µM; 0.036% of 340,000 active; AID 488895;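 active = mean replicate inhibition at least 50% and at least half of replicates individually reaching 50%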;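 note: exported cargo escapes ClpAP degradation while cytoplasmic cargo is degraded and loses fluorescence; 0% = median of neutral control wells and 100% = median of NaSCN control wells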
phage Ecoli inh – E. coli growth loss with phage present | AID 651602 | 0.26% of 360,000 active | growth absorbance | inhibition, % at 11.9 µM; in the data active = inhibition above about 11%
AddAB inh – less growth of phage-infected E. coli with AddAB. E. coli expressing H. pylori AddAB, absorbance growth. inhibition, % at 11.9 µM. 0.29% of 330,000 active. AID 435030; in the data active = inhibition above about 12%;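 note: 0% = vehicle wells of infected cells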
E coli growth-2 – reduces bacterial viability in AddAB counter-screen; inhibition, % at 11.9 µM; E. coli V3065 growth, OD600 absorbance, 18 h; 0.27% of 330,000 active;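 active = inhibition above the campaign's mean inhibition across all tested compounds plus 3 SD, cut at about 9.9% in these data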;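 note: uninfected addAB+ strain grown without phage in ampicillin broth; 0% = DMSO wells and 100% = ciprofloxacin 0.95 µg/ml wells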
Active calls of the source: *; . = no result shown.

SMILES	PfHsp90 set2	E coli growth-1	Tat export inh	phage Ecoli inh	AddAB inh	E coli growth-2
COCCN=c1scc(-c2ccco2)n1/N=C/c1ccc(O)c(O)c1O	.	.	12	9	9	5
COC(=O)[C@@]12CCCN1C(c1ccc(-c3ccc(C(C)=O)cc3)c(OC)c1)C1C(=O)N(C)C(=O)C12 (some centres not stated)	.	0.64	.	.	.	.
COc1ccc(C=NN2CCOCC2)cc1O	.	0.55*	.	.	.	.
CCOC(=O)c1c(-c2ccc(F)cc2)csc1N=CN(C)C	.	0.7	.	.	.	.
Cc1nnc(SCC2=C(C(=O)O)N3C(=O)C(NC(=O)Cn4ncc(Cl)c4C)C3SC2)s1 (configuration not stated)	-13	0.44*	7	4	-1	1
CCCCCCCC(=O)N1CCN(c2cc3c(cc2F)c(=O)c(C(=O)O)cn3CC)CC1	-31	0.097*	-1	3	.	.
CCn1cc(C(=O)OCC(=O)NCc2ccccc2Cl)c(=O)c2ccc(C)nc21	-12	0.51*	0	1	0	3
CC(=NNC(=S)Nc1cccc(Cl)c1)c1ccccn1	124*	.	2	10	.	.
COc1cc(-c2nc3ccccn3c2N=Cc2cc(OC)c(O)cc2Cl)ccc1O	.	0.67	.	.	.	.
COc1cc(C=NNC(=O)c2ccccc2)ccc1OS(=O)(=O)c1ccccc1	.	0.67	.	.	.	.
O=C(CN1CCOCC1)NN=Cc1ccc(-c2ccc(Br)cc2)o1	.	0.66	.	.	.	.
Cc1cc2oc(=O)cc(CN(C)Cc3cccc(F)c3)c2cc1Cl	-4	0.67	15	0	-1	2
Cc1ccc(NS(=O)(=O)c2ccc(N3CCN(c4ccc(O)cc4)CC3)c([N+](=O)[O-])c2)c(C)c1	96*	0.7	-4	4	1	2
CCN(Cc1ccccc1)c1ccc(C=NN=C(N)N)cc1	.	0.5*	.	.	.	.
Nc1ncnc2c1ncn2C1OC(COP(=O)(O)O)C(O)C1O (configuration not stated)	97*	0.66	0	0	-2	-1
O=c1c(Br)ccc(Br)cc1Br	120*	0.52*	6	7	.	.
CC1CN(C(C)CO)C(=O)c2cc(NC(=O)CCC(F)(F)F)ccc2OC1CN(C)C(=O)NC1CCCCC1 (configuration not stated)	.	0.71	.	.	.	.
CCN(CC)c1ccc(C(=O)NNC(=O)CCl)cc1	.	.	6	0	-1	2
Nc1ncnc2c1ncn2[C@@H]1O[C@H](COP(=O)(O)O)[C@@H](O)[C@H]1O	70	.	1	1	0	0
CC(C)(C)C(=O)NC(=S)Nc1ccc(S(=O)(=O)Nc2nccs2)cc1	1	0.65	-2	5	3	-1
O=C(O)c1cccc2c1Cc1cc([N+](=O)[O-])ccc1-2	115*	0.63	-1	0	.	.
CCCCCC=NNC(=O)c1[nH]c2ccc([N+](=O)[O-])cc2c1C	.	0.64	.	.	.	.
COCCN=C1NC(c2ccc(Br)cc2)C(C(=O)OC)=C(C)N1Cc1ccccc1 (configuration not stated)	.	0.65	.	.	.	.
CCN1/C(=C/C=C/c2oc3ccc4ccccc4c3[n+]2CC)Oc2ccc3ccccc3c21	.	0.69	.	.	11	11*
O=C(C#Cc1cccc([N+](=O)[O-])c1)c1ccccc1	137*	0.62	0	.	0	-3
SMILES	PfHsp90 set2	E coli growth-1	Tat export inh	phage Ecoli inh	AddAB inh	E coli growth-2
CC(=NNc1nncc2ccccc12)c1ccc(O)cc1	.	0.71	.	.	.	.
OCCCn1c(C2CCCN2c2nc(-c3ccc(F)cc3)cs2)nc2cc(Cl)c(Cl)cc21 (configuration not stated)	107*	0.69	9	4	3	-1
COC(=O)C1=C(C)N(Cc2ccccc2C(F)(F)F)C(=NCc2cccc(C(F)(F)F)c2)NC1c1ccc(C(F)(F)F)cc1 (configuration not stated)	.	.	.	5	.	.
CC(=O)Nc1ccc(Nc2cc(C(C)C)nc3c(-c4ccccc4)c(C)nn23)cc1	108*	0.65	24	-1	-2	-2
CCCCC(CNC(CNC)C(C)CC)NCCC12CCC(CC1)C2 (configuration not stated)	.	0.69	.	.	.	.
CC1(C)CC(=O)C(C=Nn2c(C(F)(F)F)nc3ccccc3c2=O)=C(O)C1	.	0.67	.	.	.	.
O=C(O)C=CC(=O)O	.	0.68	.	.	.	.
c1ccc(-c2ccc(C(c3ccccc3)n3ccnc3)cc2)cc1 (configuration not stated)	105*	0.64	3	2	0	-2
Cc1ccc(NC(=O)c2cc(N3C(=O)C=CC3=O)ccc2Cl)cc1C	110*	0.63	-3	1	1	-3
CC(=O)Nc1ccc(C=NN2CCCCC2)cc1	.	0.69	.	.	.	.
CCn1cc(C(=O)O)c(=O)c2cc(F)c(N/N=C/c3ccccc3)cc21	4	.	0	1	2	-1
O=[N+]([O-])c1ccc(Cl)c2cccnc12	-1	0.63	-3	2	2	0
Oc1c(CN2CCCCC2)cc(Br)c2cccnc12	104*	0.17*	2	9	4	1
Cc1cc(C)cc(NC(=O)c2ccc([N+](=O)[O-])o2)c1	-58	0.56	-5	10	.	.
Cc1nn(-c2ccccc2)c(Cl)c1C=C(CC(=O)O)c1nc2ccccc2s1	.	0.67	.	.	.	.
CC(=O)c1cccc(N(CC(=O)NCCc2ccccc2)C(=O)c2csnn2)c1	2	0.53*	-6	0	4	0
CCCOC(=O)c1ccc(Oc2cn[nH]c2-c2ccc(OC)cc2O)cc1	106*	0.72	2	6	5	0
Cc1nc(N)nc(N)c1Oc1ccc(Cl)cc1	.	0.52*	-2	4	.	.
CCC(C)(C)c1ccc(OCCCC[n+]2cccc(C)c2C)c(C(C)(C)CC)c1	110*	0.53	25	3	2	0
O=C(Nc1ccccc1)C(Cl)C(=O)c1ccccc1 (configuration not stated)	106*	0.53	-49	1	6	2
COC1OC2O[C@@]3(C)CCC4C(C)CCC(C1C)[C@@]24OO3 (some centres not stated)	.	0.36*	.	.	.	.
Cc1cc(/C=C2\SC(=S)NC2=O)c(C)n1-c1ccc(O)cc1	97*	0.66	-1	1	1	-1
CCCCOC1NC(=O)NC(=O)C1(F)C(=O)OCC (configuration not stated)	.	.	.	6	.	.
Cc1ccc(-n2nnnc2C(Cl)c2nnnn2-c2ccc(C)cc2)cc1	110*	0.69	0	5	.	.
CC(=O)NN=C(C)CC(=O)Nc1cccc(C(F)(F)F)c1	.	0.71	.	.	.	.
O=S(=O)(c1ccc(NC(=S)NN=Cc2cccc(Oc3ccccc3)c2)cc1)N1CCOCC1	.	0.76	.	.	.	.
CC(=O)Nc1ccc(C=NNC(=S)NC(C)C)cc1	.	0.73	.	.	.	.

Screens from PubChem BioAssay.
